The labels stand for the following.
B1: chr1:203709306:203709407:+|CDS|ENSG00000058668|msi1|total|mutant (ssRNA)
RNA: GGGAGUUCUACAGUCCGACGAUCUCCAGAGAAGGAGGGAGGCCUGCCUCGGCAGGUGGGCAACAAGACCGAGUGUGCUCUGCCCGGCUUUGUCACAGAUCUGAAGCAGGAUUAUCAGGCUGUGCGUAAUGAAGUGCCCGAGGACAACAGAGGAUUGAGCAUCA
B2: chr1:225789428:225789553:+|3pUTR|ENSG00000143742|unk|FALSE|unique (ssRNA)
RNA: GGGAGUUCUACAGUCCGACGAUCUUAGAGAAAGUGUUGGGACAGAAAGUACUUUAUGUAACUAAGUGGGCUGUUCAGAAGCUUAGAGGUCAUUUUUUGUAAUUUUCUUUUUAAUUACUUUAGAGAGCUAGGGAUGCAAAUGUUCAACAGAGGAUUGAGCAUCA
B3: chr22:27980698:27980799:-|3pUTR|ENSG00000100154|unk|total|mutant (ssRNA)
RNA: GGGAGUUCUACAGUCCGACGAUCUAACCAUUAAUUUAUUUUAUAAAGAAAGGAAAUGCUGAAAGUCGUAUCCGUACUGAGUUCCGUUGGAGAAUUCCGAUAAGUAAGUAUCUUUCCGGUAAUUCUAAAAUUAAAAUCCUACCCCAACAGAGGAUUGAGCAUCA
B4: ENSG00000124766:be:win_3501|3pUTR|ENSG00000124766|bound_else_gene|NA|bound_elsewhere_windowed (ssRNA)
RNA: GGGAGUUCUACAGUCCGACGAUCAACUUGUAAACCACAUCUUUUUUGCACUUUUUUUAUAAGCAAAAACGUGCCGUUUAAACCACUGGAUCUAUCUAAAUGCCGAUUUGAGUUCGCGACACUAUGUACUGCGUUUUUCAUUCUCAACAGAGGAUUGAGCAUCA
B5: chr10:60791946:60792061:+|CDS|ENSG00000170312|unk|FALSE|unique (ssRNA)
RNA: GGGAGUUCUACAGUCCGACGAUCGUCAGCUCGUUACUCAACUCCAGUUGACAUUUGGAGUAUAGGCACCAUAUUUGCUGAACUAGCAACUAAGAAACCACUUUUCCAUGGGGAUUCAGAAAUUGAUCAACUCUUCAGGAUUUUCAACAGAGGAUUGAGCAUCA
B6: chr19:13098382:13098626:+|3pUTR|ENSG00000008441|msi1|FALSE|unique (ssRNA)
RNA: GGGAGUUCUACAGUCCGACGAUCACGCAGUAUAUACGAGUAUCUCUAUAUAUAGUACUAAUGGAUUUGGUGUGCUUCCCCCUUAGCGUCCCCCUCCCUCUGCUCCUCCUCCUUCAGCCUGGUCUCCCCCUCUUCUCUGCCCUCCAACAGAGGAUUGAGCAUCA
B7: chr16:1487315:1487970:-|CDS|ENSG00000251692|control|control|control (ssRNA)
RNA: GGGAGUUCUACAGUCCGACGAUCGGGGGAGCUGGCGCAGCUCAAGGCCUGGGUGAGGAAGCUGCAGCGCCGAGGCCGGAAAGUAGACACGCGGCUGCGGGCCUUGGACCUCACCCUGGGCGAGAGGAGCCAGCAGCGGGCCCGCAACAGAGGAUUGAGCAUCA
B8: chr6:149410404:149410522:+|3pUTR|ENSG00000055208|unk|total|mutant (ssRNA)
RNA: GGGAGUUCUACAGUCCGACGAUCUUAUAUUUCUAUAUGUACCGUGUAACCGCCUUUUGUUAACUAAUUUUCUUUUUUCCUUUCCGUAAUUAAGCACGAUCAUGUCCCUUUUUAAGCCUUACCUGAGAGGAACAAUGCCUUAAACAACAGAGGAUUGAGCAUCA
B9: chr10:52765379:52768136:-|three_prime_utr|ENSG00000165471|control|control|control (ssRNA)
RNA: GGGAGUUCUACAGUCCGACGAUCUUGUUCCUUUUGUGGGCAAUCACUAAAAAUGAUCACUAACAGCACCAACAAAGCAAUAAUAGUAGUAGUAGUAGUUAGCAGCAGCAGUAGUAGUCAUGCUAAUUAUAUAAUAUUUUUAAUCAACAGAGGAUUGAGCAUCA
B10: chr6:149410404:149410522:+|3pUTR|ENSG00000055208|unk|FALSE|bound_elsewhere (ssRNA)
RNA: B8 RNA with C41U, C42A, C49U, C50A, C83U, C84A
B11: chr6:132743869:132744491:-|three_prime_utr|ENSG00000112303|control|control|control (ssRNA)
RNA: GGGAGUUCUACAGUCCGACGAUCAUGUGGGACCAGCAAUUCAGCAAUAACUUACCUGCUAAUAUUCAUAUUAUUAAUGAUCAUAGCUUUGCAAAAUAUUGUAAUGUUAUAGGGCGUCUCUUUAUCACUCAGCUUCUGCAUCAUCAACAGAGGAUUGAGCAUCA
B12: chr3:112140897:112141281:-|three_prime_utr|ENSG00000172139|control|control|control (ssRNA)
RNA: GGGAGUUCUACAGUCCGACGAUCACUUUUUGCAAAAUUUCCUUGAUUUAAAAUAUUUGUUAUUUUAAAUAUACAAAACAUUUUAGAAAAUCUUAGAGUAAAUUUUAGUCUUAAAGCCAGAAAAUAAGUUUAUAGCCAUCUAGACAACAGAGGAUUGAGCAUCA
B13: chr2:15946816:15946917:+|3pUTR|ENSG00000134323|unk|FALSE|unique (ssRNA)
RNA: GGGAGUUCUACAGUCCGACGAUCUAUAUGCCUUUUUCCUAGCCUGUUUCUUCCUGUUAAUGUAUUUGUUCAUGUUUGGUGCAUAGAACUGGGUAAAUGCAAAGUUCUGUGUUUAAUUUCUUCAAAAUGUAUAUAUUUAGUGCUCAACAGAGGAUUGAGCAUCA
B14: chr17:142788:147440:-|three_prime_utr|ENSG00000272636|control|control|control (ssRNA)
RNA: GGGAGUUCUACAGUCCGACGAUCGAGACCUCAGCACCUGCCCAGGGGAAGGGGACACGCCCAUCUGGGAGCAAAGACCCUUCUAGAGGCCAGCCCCGGCUGAGAGGACAGGAGUGUGGGGGCGCCUUGGCGGACAGUGGGAACCAACAGAGGAUUGAGCAUCA
B15: ENSG00000006432:stop:overlap|stop_codon|ENSG00000006432|stop_codon|NA|stop_codon (ssRNA)
RNA: GGGAGUUCUACAGUCCGACGAUCGAGCGGAACUGAACACACACAGGCCUGCCCCUUAUGAGAUCCAGCAGGAGUUCUGGUCUUAGCACGAAAAGGAUUGGGGCGGGCAAGGGGGACAGCCAGCGGAGAUGAGGGGAGCUGGCGCAACAGAGGAUUGAGCAUCA

Results on 15 molecules are retold here after paper PMC12136788.

Substitutions are numbered along the chain they refer to. In all, about 5,800 sequences were measured (“enrichment r”: median about 0.68, highest 2% from about 11 on). The list comes from a sample in which the highest values are over-represented; it also holds similar and randomly drawn sequences.

The experiment concerns the target T1, UNK ZnF1-6 (called full-length) (human, UniProt Q9C0B0 30-357).
T1 sequence: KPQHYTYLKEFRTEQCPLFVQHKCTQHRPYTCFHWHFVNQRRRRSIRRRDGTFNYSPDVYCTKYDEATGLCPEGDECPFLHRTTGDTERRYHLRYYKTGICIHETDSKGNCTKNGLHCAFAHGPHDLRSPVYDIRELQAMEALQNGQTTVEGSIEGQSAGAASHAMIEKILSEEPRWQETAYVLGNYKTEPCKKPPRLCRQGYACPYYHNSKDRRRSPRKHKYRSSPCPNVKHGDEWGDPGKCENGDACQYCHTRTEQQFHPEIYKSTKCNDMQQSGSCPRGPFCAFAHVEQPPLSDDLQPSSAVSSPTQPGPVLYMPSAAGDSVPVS
Description: nsRBNS (natural sequence RNA bind-n-seq); RBNS binding buffer (assumed for nsRBNS): 25 mM Tris pH 7.5, 150 mM KCl, 3 mM MgCl2, 0.01% Triton X-100, 500 ug/ml BSA, 20 U/ml SUPERase-In, 4 C; UNK is unkempt and MSI1 is Musashi-1; names of the RNAs are library labels; protein concentration not given here; high values mean tight binding.
B1: the binding signal amounted to 0.691 enrichment R.

Take B2: the binding signal came out at 1.53 enrichment R.

On to B3, for which the binding signal was found to be 0.76 enrichment R.

B4 came in with a binding signal of 0.497 enrichment R.

Molecule B5 came in with a binding signal of 0.452 enrichment R.

B6: the binding signal was 1.99 enrichment R.

In turn, B7 returned a binding signal of 0.727 enrichment R.

For the molecule B8, the binding signal was 4.24 enrichment R.

The molecule B9 yielded a binding signal of 16.5 enrichment R.

Consider B10, for which the binding signal was found to be 66 enrichment R.

B11 gave a binding signal of 0.744 enrichment R.

The molecule B12 showed a binding signal of 2.83 enrichment R.

B13 showed a binding signal of 1.93 enrichment R.

B14: the binding signal was 0.805 enrichment R.

For B15, the binding signal worked out at 11.7 enrichment R.
